High-throughput results from PubChem BioAssay.
In the library only some 3.1% were active in any assay of this set; here they are far more common.
D3 ag: agonists of human D3 dopamine receptor. P35462. D3R DiscoveRx beta-arrestin cells, luminescence, 90 min. AID 652048. max activation, %. 0.58% of 410,000 active; in the data active = max activation above about 30%; note: 0% is about no effect
Target sequence (P35462 whole entry, looked up): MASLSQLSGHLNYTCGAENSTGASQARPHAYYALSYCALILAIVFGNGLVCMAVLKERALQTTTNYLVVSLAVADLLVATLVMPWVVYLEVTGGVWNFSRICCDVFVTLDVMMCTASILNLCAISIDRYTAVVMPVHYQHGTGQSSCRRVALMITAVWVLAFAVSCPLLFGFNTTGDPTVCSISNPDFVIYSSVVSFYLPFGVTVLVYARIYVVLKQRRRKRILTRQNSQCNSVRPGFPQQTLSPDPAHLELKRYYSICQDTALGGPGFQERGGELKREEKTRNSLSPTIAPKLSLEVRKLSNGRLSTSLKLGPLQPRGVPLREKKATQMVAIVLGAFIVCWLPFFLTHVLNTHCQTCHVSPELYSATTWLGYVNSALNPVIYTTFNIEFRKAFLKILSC
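Agonist-mode cell screen: cells plated at 1500/well and incubated overnight at 37 °C, then exposed to library compounds for 90 min at 37 °C. Detection reagent was added for 30–60 min at room temperature, and luminescence was read.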
RGS4 inh: blocks human RGS4-accelerated GTP hydrolysis; P49798; Transcreener GDP fluorescence polarization, RGS4-accelerated GTP hydrolysis; Potency, µM (doses to about 114 µM), for inactives: at the top dose activity change, negative = inhibition, usual class: inhibitors; 0.039% of 390,000 active; active = well fitted inhibition curve with a large enough effect; inconclusive = small, poorly fitted or top-dose-only effect; inactive = no such curve, though single readings can be large or run the other way; note: potency is the fitted concentration of half-maximal effect; % is set by controls: 0 for no effect and ±100 for the full control effect; nearly all actives have a fitted effect of over 75% in size
Target sequence (P49798 whole entry, looked up): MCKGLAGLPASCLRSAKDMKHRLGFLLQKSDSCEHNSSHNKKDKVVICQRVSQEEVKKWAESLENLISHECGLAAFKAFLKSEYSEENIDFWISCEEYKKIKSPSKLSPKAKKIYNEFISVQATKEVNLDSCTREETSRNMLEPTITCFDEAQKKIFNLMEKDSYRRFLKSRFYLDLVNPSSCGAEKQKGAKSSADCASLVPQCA
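MLSMR compounds (23 nl, pin-transferred) preincubated 10 min at room temperature with a 500nM (2x) first reagent, then RGS4 at 900nM (2x) plus Transcreener GDP mix added; fluorescence polarization (620/688 nm) read before and after 90 min at 30 °C.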
DRD3 antagonist: D3 dopamine receptor (human) antagonism; P35462; D3R cells, DiscoveRx beta-arrestin luminescence, antagonist mode; active compounds read low; max response, negative = inhibition, %; 2.5% of 360,000 active; in the data active = max response below about -50%; inconclusive = no clear call, values can overlap the other calls; note: % is set by controls: 0 for no effect and ±100 for the full control effect
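Cells plated overnight at 1500 cells/well, then exposed to library compounds with dopamine controls for 90 minutes at 37 degrees C. DiscoveRx reagent added for 30–60 minutes at room temperature; luminescence read, quantitative HTS format.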
uPA generation: inhibitors of cell surface uPA generation; 0.31% of 330,000 active; Potency, µM (titrated, usually from 38.3 µM), inactives show at the highest dose activity change, negative = inhibition, actives largely listed as inhibitors; cell surface uPA generation assay, qHTS; active = well fitted inhibition curve with a large enough effect; inconclusive = small, poorly fitted or top-dose-only effect; inactive = no such curve, though single readings can be large or run the other way; tested in mouse RAW 264.7 cells; note: potency is the fitted concentration of half-maximal effect; % is set by controls: 0 for no effect and ±100 for the full control effect; nearly all actives have a fitted effect of over 55% in size
Starred values were filed as active, the others as inactive; ? = inconclusive; / = no result shown; ! = a repeat was not active; [ ] = remark or other dose.

SMILES | D3 ag | RGS4 inh | DRD3 antagonist | uPA generation
COc1ccc(C(CNC(=O)COc2cccc(C(F)(F)F)c2)N2CCCC2)cc1 (configuration not stated) | -26.2 | -22.2% | -106.9* | 5.6%
CC(C)OC(=O)Nc1ccc2nc(-c3cscn3)[nH]c2c1 | 3.0 | / | / | /
CCC1CSC(=Nc2ccc(C)cc2)N1C(=O)CN1C(=O)NC2(CCCC2)C1=O (configuration not stated) | -6.0 | -30.2% | 12.9 | 8.91µM*
Cc1cc(C(=O)CSc2nc(N)cc(=O)[nH]2)c(C)n1CCc1ccc(F)cc1 | 4.4 | 13.7% | 8.6 | -5.5%
COc1ccc(CN2CCN(Cc3c[nH]c4ccccc34)CC2)c(OC)c1 | -4.6 | / | -73.8* | /
Cc1cccc(C)c1-n1nnnc1C(c1cccc2ccccc12)N1CCN(C/C=C/c2ccccc2)CC1 (configuration not stated) | -10.9 | / | -107.5* | /
O=C(NCCN1CCCCC1)Nc1cccc(C(F)(F)F)c1 | -11.9 | -1.0% | -57.6* | -4.6%
O=C(Oc1c(Cl)cc(Cl)c2cccnc12)c1ccco1 | -4.0 | 12.6% | -123.6* | -11.9%
CC(=O)c1cccc(NC(=O)Cn2nc(C)n3cccc3c2=O)c1 | -6.5 | 10.5% | / | /
Cn1nc(C(=O)NC2CCCCCC2)ccc1=O | -2.9 | -6.0% | 2.4 | -1.0%
Cc1ccc(C)n1-c1nnc(N2CCCC(C(=O)NCc3ccc(F)cc3)C2)s1 (configuration not stated) | -12.0 | -5.8% | / | /
COCCNC(=O)c1c(C)cc(C)cc1C | 0.1 | 3.3% | -76.9* | -0.9%
CC(C)C[C@@H](CN)NC(=O)c1nc[nH]c1C(=O)N[C@@H](Cc1ccccc1)C(=O)CNC[C@H](C)NC(=O)c1nc[nH]c1C(=O)N[C@@H](C)C(=O)O | 43.2* | -21.8% | 20.8 | 9.5%
CC1CCC(NC(=O)c2ccc(CSc3nc4ccncc4n3Cc3ccc(F)cc3)cc2)CC1 (configuration not stated) | -16.6 | -0.1% | / | /
C=CCn1c2ccccc2c2nnc(SCCN3CCCCC3)nc21 | -16.4 | 5.5% | ? | -16.1%
CC(=O)ON=C1C=CC(=C(C#N)c2ccccc2)C=C1 | -25.7 | / | -104.5* | /
Nc1nc(SCc2ccccc2Cl)nc2nc3c(cc12)CCCC3 | -8.9 | -13.7% | -22.0 | -3.2%
CC(C)(C)CNC(=O)c1cccc2c1C(=O)c1ccc(N3CCCC3)cc1S2(=O)=O | 22.7 | 17.9% | 70.2 | -6.7%
Cc1ccc(CN2CCN(/N=C/c3ccc(C(=O)O)cc3)CC2)cc1 | 1.8 | -13.7% | -0.3 | 2.4%
Cc1cccc(S(=O)Cc2ccc(C(=O)NC3CCN(Cc4ccccc4)CC3)o2)c1 (configuration not stated) | -21.1 | -19.6%[56.9 µM] | -67.3* | 2.5%
OC(COCc1ccccc1)CN1CCc2ccccc2C1 (configuration not stated) | -10.6 | -14.6% | -64.9* | 4.5%
CCOC(=O)C1=C(C)N=c2s/c(=C\c3ccc(O)c([N+](=O)[O-])c3)c(=O)n2C1c1ccccc1OC (configuration not stated) | -9.8 | -6.6%[56.9 µM] | -16.7 | 2.9%
CCOc1ccccc1NC(=O)CN1C(=O)CC(c2ccc(OC)c(OC)c2)Sc2ccccc21 (configuration not stated) | 3.9 | 2.0% | / | /
CN1CCN(C2=C(Cl)C(=O)N(CCc3ccccc3)C2=O)CC1 | -5.5 | -2.4% | -71.1* | 1.2%
Cc1ccc(C(=O)Sc2cccccc2=O)cc1 | -31.1 | -98.4% | -94.1* | 14.1%
SMILES | D3 ag | RGS4 inh | DRD3 antagonist | uPA generation
Cc1ccc(C)c(NC(=O)CN2C(=O)c3cccnc3Oc3ccc(C)cc32)c1 | 6.9 | 7.3% | / | /
COc1ccc(CN2CCN(Cc3ccccc3F)CC2)c(OC)c1 | -40.2 | -3.9% | -22.3 | -0.7%
CCOCCCn1c(=N)c(C(=O)NC2CCCCC2)cc2c(=O)n3ccccc3nc21 | 3.6 | 10.9% | / | /
Cc1cccc(-c2nnc(-c3cccc(NC(=O)Cc4cccs4)c3)o2)c1 | 30.7* | 0.5% | 34.2 | 0.7%
COc1ccc2[nH]c(-c3ccccc3)c(CCNC(C)=O)c2c1 | / | -122.0%[56.9 µM] | / | /
CN(C)S(=O)(=O)c1ccc(-c2csc(N/N=C/c3ccc(O)cc3)n2)cc1 | 34.8* | -22.8% | 59.8 | -4.9%
Cc1ccccc1C(=O)Nc1nnc(S(=O)(=O)N2CCCc3ccccc32)s1 | -4.3 | -26.7% | / | /
CCc1ccccc1NC(=O)CSc1nc2ncccc2o1 | 5.1 | 3.9% | / | /
COc1ccc(CCN2CC(C(=O)Nc3cccc(C(C)=O)c3)CC2=O)cc1OC (configuration not stated) | 16.4 | -9.5% | -60.6* | 0.7%
CCOc1ccccc1NC(=O)CC1Nc2cc(C)c(C)cc2NC1=O (configuration not stated) | -4.8 | -9.9% | -16.6 | -8.2%
COc1ccc(NC(=O)CSc2ccc3nc(-c4ccccc4)cn3n2)c(OC)c1 | 8.2 | -21.2% | / | /
O=C(C1CC(c2ccccc2O)=NO1)N1CCc2ccccc2C1 (configuration not stated) | -1.9 | 16.3% | -94.8* | 0.4%
O=C1C2CCCN2C(=O)N1CCN1CCN(c2ccccc2)CC1 (configuration not stated) | -41.8 | -4.4% | -3.3 | 8.9%
C=CCc1cc(Cl)ccc1OCCOCCNC(C)CC (configuration not stated) | -16.4 | 2.0% | ? | -2.0%
CCOC(=O)SC1=N/C(=C\c2ccc(N(C)C)cc2)C(=O)S1 | -45.3 | -9.5% | -54.0* | /
CCC(Sc1nc2nccnc2c(=O)n1Cc1ccc(OC)cc1)C(=O)NC1CCCCC1 (configuration not stated) | -15.3 | -8.3% | / | /
CCOC(=O)c1c(NC(=O)CC2Nc3cc(C)c(C)cc3NC2=O)sc(C)c1C (configuration not stated) | -6.4 | 25.1% | -56.6* | 5.3%
COc1c(CC=C(C)C)cc(C2CC(=O)c3c(O)cc(O)cc3O2)cc1CC=C(C)C (configuration not stated) | -7.5 | -0.8% | 6.8 | 7.94µM*
COCCn1c(SCCN2CCCCC2)nc2ccccc2c1=O | -6.4 | 3.8% | -65.4* | 1.3%
c1cnc(N2CCN(Cc3ccc4c(c3)OCO4)CC2)nc1 | 56.2*! | ? | ? | 4.1%
Cc1ccc(C(=O)CN(CCC(=O)O)C(=O)c2ccncc2)cc1 | 31.4* | 6.1% | 27.9 | 6.3%
CCOc1ccc(N/C(C)=C/C(=O)c2ccc3c(c2)OCCO3)cc1 | 32.8* | 7.7% | 12.4 | -3.8%
CC(=O)Oc1c(C)c2c3c(c1OC(C)=O)[C@@H](C)CC[C@@H]3[C@@H](C)C[C@H]2C=C(C)C | 43.2* | 6.9% | 5.1 | 13.9%
CC1CCN(CCCCOc2ccc(Cl)cc2)CC1 | -13.1 | -1.6% | -23.6 | -4.0%
Cc1nc2scc(-c3ccc(C(C)(C)C)cc3)c2c(=O)n1N | 30.5* | 9.4% | 54.7 | -5.0%
CCc1nc(Nc2ccc(N3CCN(C(C)=O)CC3)cc2)c2oc3ccccc3c2n1 | 3.9 | -4.5% | ? | -4.2%
O=C(Nc1ccc(C2=CN(Cc3ccccc3)CCC2=O)cc1)OCc1ccccc1 | 51.7* | -3.8% | 31.1 | 11.2%
